Most compounds without a hit are left out; they make up all but 3.2% or so of the library.
ALOX15 inhib = 15-hLO (ALOX15) enzyme inhibition. P16050. purified 15hLO-1, xylenol orange hydroperoxide absorbance. Potency, µM (titrated, usually from 57.1 µM), for the others: at the highest dose activity change, negative = inhibition, usual class: inhibitors. 74,000 tested, 1.4% active. AID 887; note: % is set by controls: 0 for no effect and ±100 for the full control effect; nearly all actives have a fitted effect of over 55% in size
Target sequence (P16050 whole entry, looked up): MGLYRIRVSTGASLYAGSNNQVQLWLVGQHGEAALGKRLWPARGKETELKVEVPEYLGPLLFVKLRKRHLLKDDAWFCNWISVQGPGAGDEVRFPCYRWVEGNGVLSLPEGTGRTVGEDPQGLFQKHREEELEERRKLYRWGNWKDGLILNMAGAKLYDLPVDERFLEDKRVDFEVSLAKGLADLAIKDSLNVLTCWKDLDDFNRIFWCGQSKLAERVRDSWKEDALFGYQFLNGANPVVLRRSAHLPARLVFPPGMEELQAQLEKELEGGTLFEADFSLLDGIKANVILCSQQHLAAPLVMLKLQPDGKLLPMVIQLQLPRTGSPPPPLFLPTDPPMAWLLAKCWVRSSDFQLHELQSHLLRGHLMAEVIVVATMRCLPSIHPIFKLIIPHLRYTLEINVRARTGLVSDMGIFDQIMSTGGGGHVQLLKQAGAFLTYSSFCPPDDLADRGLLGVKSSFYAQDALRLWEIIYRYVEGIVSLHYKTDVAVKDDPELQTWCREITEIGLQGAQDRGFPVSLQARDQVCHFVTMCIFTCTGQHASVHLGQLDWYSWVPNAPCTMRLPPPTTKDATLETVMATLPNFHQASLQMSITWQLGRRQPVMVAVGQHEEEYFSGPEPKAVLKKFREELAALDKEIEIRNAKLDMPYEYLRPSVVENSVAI
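Readout: Fe(III)-xylenol orange absorbance, 573-to-405 nm ratio as reaction progress. Enzyme 40 nM purified human 15hLO-1, substrate 50 uM arachidonic acid, 6 min RT after 15 min compound preincubation; Hepes pH 7.5 buffer with Triton X-100.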
Hsp90 Hop PPI = changes Hsp90-Hop TPR2A binding signal, up or down; 71,000 tested, 0.44% active; Potency, µM (highest dose often 57 µM), for inactives: top-dose activity change, negative = inhibition; AlphaScreen TPR2A-His6 binding biotin-Hsp90 C-terminal peptide; active = well fitted curve in either direction with a large enough effect; inconclusive = small, poorly fitted or top-dose-only effect, or another doubt; note: % is set by controls: 0 for no effect and ±100 for the full control effect
USP2a inhib = USP2a (human) protease inhibition. O75604. USP2a enzymatic assay, qHTS inhibition. Potency, µM (highest dose often 38.3 µM), for inactives: at the highest dose activity change, negative = inhibition, actives largely listed as inhibitors. 60,000 tested, 0.1% active; note: nearly all actives have a fitted effect of over 60% in size
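USP2 core (20 nM final) was preincubated with compound for 30 min at RT in 20 mM Tris-HCl pH 8.0, 2 mM CaCl2, 2 mM beta-mercaptoethanol; Ub-PLA2 (20 nM) plus NBD C6-HPC (20 uM) then added, fluorescence read after 2.5 h.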
Tau filament bind = binds recombinant human tau filaments; recombinant tau filaments, thioflavin S fluorescence, 15 h; filaments grown with octadecylsulfate alongside compound; Potency, µM (highest dose often 57.1 µM), inactives show top-dose activity change, negative = inhibition; 71,000 tested, 2% active;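 note: % is set by controls: 0 for no effect and ±100 for the full control effect; actives lower thioflavin S fluorescence by blocking filaments or displacing dye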
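Recombinant tau protein (human, 1 uM final) plus 30 uM ODS in HEPES pH 7.4 with NaCl, DTT and thioflavine S. Compound present from the start; fluorescence at 510 nm after 15 h, 37 C.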
An asterisk follows results filed as active; i = inactive; ? = inconclusive; nt = no result given; ! = not active in a repeat; [ ] = dose if it differs, or a comment. Unless noted, calls come from the whole dose curve; as a rule, active = well fitted curve in the direction sought with a large enough effect; inconclusive = small, poorly fitted or top-dose-only effect, or another doubt; inactive = no such curve, though single readings can be large; an effect the other way counts as inactive or inconclusive. Potency is the fitted concentration of half-maximal effect.

SMILES | ALOX15 inhib | Hsp90 Hop PPI | USP2a inhib | Tau filament bind
OCCN1CCN(c2nc(N3CCCCC3)nc(N3CCCCC3)n2)CC1 | 0%[11.4 µM] | -6%[11 µM] | 3%[7.66 µM] | 4µM*
COc1cccc(Nc2ncc3nc(-c4ccccc4)c(=O)n(Cc4cccs4)c3n2)c1 | -10% | -2% | 240% | i
O=C(c1ccncc1)N1CCC2(CCCN(c3ccccn3)C2)CC1 | -7% | 5% | 17% | 3%
O=C(CN1C(=O)CCC1=O)Nc1nc(-c2ccc(Cl)s2)cs1 | -7% | -5% | 19% | 0%
Cc1nnc(C)n1N1C(=O)c2cccc3cccc(c23)C1=O | -24% | nt | nt | nt
Cc1ccc2nc3ccc(N4CCCC4)nn3c(=O)c2c1 | 25µM* | -1% | -2% | -24%
CCCCCCCC[N+](CCCCCCCC)(CCCCCCCC)CCCCCCCC | 20µM* | -2% | nt | 400%
CC(C)(C)NS(=O)(=O)c1cccc(S(=O)(=O)c2cccc(S(=O)(=O)NC(C)(C)C)c2)c1 | 5% | -5% | 16% | -11%
COC(=O)C1=C(C)NC(C)=C(C(=O)OCCSc2ccccc2)[C@@H]1C | -11%[25.6 µM] | 40µM* | nt | ?
N#Cc1c(N)nc2c(c1-c1ccc3c(c1)OCO3)CCCCCC2 | -2% | 0% | 78% | 9%
COc1ccc(NC(=O)c2cc(-c3ccc(O)cc3)on2)cc1OC | -4% | -3% | nt | 109%
O=C(O)Cn1ccnc1[N+](=O)[O-] | -6%[11.4 µM] | 0%[11 µM] | nt | -6%[11.4 µM]
CCOC(=O)C1=C(C)OC(N)=C(C#N)C1c1ccc(OC)c(C)c1OC (configuration not stated) | 0% | -1% | 0% | 11%
CCOC(=O)Nc1ccc2c(c1)N(C(=O)OC)c1ccccc1CC2 | 6% | ? | 26% | -15%
CC#C[C@]1(O)CC[C@H]2[C@@H]3CCC4=CC(=O)CCC4=C3[C@H](c3ccc(N(C)C)cc3)C[C@@]21C | 10µM* | ? | 25% | 32µM*
N#C/C(=C\c1ccc(O)c(O)c1)C(=O)NCCCc1ccccc1 | 2.5µM* | 5µM*! | -3% | -18%
CSC(N)=NCCC[C@@H](N)C(=O)O | 10% | -9% | -5% | -1%
O=S(=O)(NCCO)c1cccc2cccnc12 | 12% | -9% | nt | -1%
Cc1ccc2nsnc2c1S(=O)(=O)Nc1cccc2nsnc12 | -26% | -9% | 26% | -21%
COC(=O)N1[C@H](C)C=C[C@]1(Cc1ccccc1)C(=O)NCc1ccccn1 | ? | -3% | nt | 2%
C1CCN2CC3CC(CN4CCCC[C@@H]34)C2C1 (some centres not stated) | -1%[25.6 µM] | nt | nt | nt
C[C@H]1NC(=O)NC1=O | -2%[25.6 µM] | 2%[26 µM] | -1%[17.1 µM] | -5%[25.6 µM]
CCCNC(=O)c1c[nH]c2ccc(S(=O)(=O)N(C)c3ccc(OCC)cc3)cc2c1=O | -17% | 1% | 63% | 8%
CC1C(C#N)=C(N)OC2=C1C(=O)CC(C)(C)C2 (configuration not stated) | 2% | -3% | -9% | 11%
CCOC(=O)N1CCN(C(=O)C2CC(c3ccccc3OC)=NO2)CC1 (configuration not stated) | 1% | 2% | 6% | -1%
SMILES | ALOX15 inhib | Hsp90 Hop PPI | USP2a inhib | Tau filament bind
CCCn1cnc2c(c1=O)c1nc3ccccc3nc1n2CCC1=CCCCC1 | -2% | 0% | -8% | -15%
CCn1c(N)c(C(=O)NCC2CCCO2)sc1=S (configuration not stated) | 10µM* | 0% | 5% | 7%
COc1ccccc1N1CCN(C(=O)c2ccc3nc(-c4ccco4)c(-c4ccco4)nc3c2)CC1 | 20µM* | -19% | 17% | 3.2µM*
COc1ccc(-c2nc3cnc(N4CCOCC4)nc3n(Cc3cccs3)c2=O)cc1 | -6% | -7% | 104% | 86%
COC(=O)C1=C(C)NC(=O)CC1c1ccccc1F (configuration not stated) | 8% | -8% | 8% | 2%
N#Cc1c2c(c(NCc3ccco3)n3c1nc1ccccc13)CCC2 | 5µM* | ? | 16% | -17%
COCCNc1nc(C)nc2c1nc(-c1ccccc1)n2CCN1CCCC1 | 9% | 0% | nt | 6%
COc1cc2ccc(=O)oc2c(O)c1O | 13µM*! | -2% | -8% | ?
O=C(c1ccco1)N1CCC2(CCN(Cc3ccccc3)CC2)CC1 | -7% | 1% | 12% | -2%
Cc1ccccc1N1C(=O)c2cc(S(N)(=O)=O)c(Cl)cc2NC1C (configuration not stated) | 7% | nt | -5% | nt
CCN(CC)CCOC(=O)C1(c2ccc([N+](=O)[O-])cc2)CCCC1 | ? | -4% | -2%[17.1 µM] | 13µM*!
Cc1nc2ccccc2c(=O)n1NC(=O)COc1ccccc1 | 1% | -4% | -5% | -16%
O=C1c2cccnc2-c2ncccc21 | 4% | -26% | 0% | -6%
COc1nccc(Nc2ccccc2)c1C#N | 3% | 0% | -9% | -6%
O=C1NC(O)=NC1(c1ccccc1)c1ccccc1 | 8% | ? | 12% | -4%
CN1CCN(C2=C(Cl)C(=O)N(C3CCCCC3)C2=O)CC1 | -14% | -5% | 9% | 16µM*
N#CC1=C(N)S[C@H](C(=O)C23CC4CC(CC(C4)C2)C3)[C@H]1c1ccncc1 | 13µM* | -16% | 34% | -9%
CCNC(=O)c1cc2c(=O)n3cccc(C)c3nc2n(Cc2ccc(C)cc2)c1=N | -5% | -3% | 15% | 1.6µM*
CCN1C(=O)c2cccc3c(S(=O)(=O)Nc4ccccc4OC)ccc1c23 | -19% | 2% | 25% | 20µM*
Cc1ccc(C2NC(=O)c3c(sc4c3CCN(C)C4)N2)o1 (configuration not stated) | 3.2µM* | -11% | 17% | i
Clc1ccc(Cl)c(-c2nn3c(COc4ccccc4)nnc3s2)c1 | 10µM* | 0% | 5% | -13%
Cc1ccc2c(c1C)NC(C(=O)O)C1CC=CC21 (configuration not stated) | ? | -14% | 3% | 3.2µM*
O=C1CC2(CCCC2)CC(=O)N1CCNC[C@H]1COc2ccccc2O1 | -4%[25.6 µM] | -2% | nt | 32µM*
Cc1ccc(C)c(NS(=O)(=O)c2c(C)ccc3nsnc23)c1 | -10% | -7% | nt | 13µM*
c1cnc2c(c1)ccc1cccnc12 | 22% | 0.63µM* | 5% | -7%[11.4 µM]
COC(=O)c1cc(Cc2ccc(N)c(C(=O)OC)c2)ccc1N | 25µM* | ? | 13% | ?
COc1cccc(-c2ccc3ncnc(N(C)Cc4ccco4)c3c2)c1 | -22% | -20% | 151% | -1%
O=C(CSc1nc2nc(-c3cccs3)cc(C(F)(F)F)c2c(=O)[nH]1)NCc1ccco1 | -9% | -6% | 2µM* | -22%
